Among all 130,000 compounds or so, about 1,200 (0.92%) were called active.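 How the source made its calls: active means inhibition above the mean plus 3 SD, with well images judged a real hit on visual review (cut at about 60% in these data, passing the limit was not always enough); inconclusive means inhibition over the cutoff but images rejected on review; inactive means inhibition not above the cutoff.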 What follows is part of a selection rich in actives, with near analogues and random picks from the rest.
assay: insulin gene promoter suppression in islet cells – imaging, TRM-6 cells (human fetal islet line), eGFP reporter, cell count, primary screen (AID 1273;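 on normalized cell count: cells exposed to compound for 48 h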); details: at 2 µM, reporter expression induced with tamoxifen; inhibition: stronger effect = higher value; normalized cell count: measured here: cell count, toxicity

Row | Compound | inhibition | normalized cell count [%]
1 | CNS(=O)(=O)c1ccc(NC(=O)C2CC(=O)N(c3ccc(Cl)cc3)C2)cc1 (stereo unspecified) | 63.6% (inactive) | 32.9
2 | CC(C)(C)SCCNC(=O)c1cccc([N+](=O)[O-])c1 | -42.9% (inactive) | 85.5
3 | CCCCNC(=O)N1CCN(S(C)(=O)=O)CC1 | -42.9% (inactive) | 86.1
4 | O=C(CNCc1ccc(Cl)cc1)Nc1cccc(C(=O)O)c1 | 38.5% (inactive) | 79.9
5 | Cc1cc(NC(=O)CN2C(=O)NC(CCc3ccccc3)C2=O)no1 (stereo unspecified) | 60% (inactive) | 76
6 | CCOC(=O)c1cc2ccccc2nc1C | 57.1% (inactive) | 47.1
7 | Cc1nn(-c2ccccc2)c(C)c1/C=C/C(=O)OC(C)C(N)=O (stereo unspecified) | 68.8% (active) | 181
8 | CCOC(=O)C1(Cc2cccc(OC)c2)CCN(C(C)CC(C)(C)O)CC1 (stereo unspecified) | -275% (inactive) | 102
9 | O=C(Nc1nnc(SCc2ccccc2)s1)c1ccco1 | 0% (inactive) | 86.4
10 | O=[N+]([O-])c1ccc(N2CCN(c3ccc(O)cc3)CC2)c(Cl)c1 | 86.7% (active) | 135
11 | CSCC(NS(=O)(=O)c1ccc(C)cc1)C(=O)O (stereo unspecified) | -387% (inactive) | 83.3
12 | CC(C)C(=O)NCc1cc(-c2ccc(Cl)cc2)no1 | 55% (inactive) | 86.2
13 | Fc1ccccc1N=C1Nc2cccc3cccc1c23 | 88.9% (active) | 172
14 | O=C(CCN1CCN(C/C=C/c2ccccc2)CC1)Nc1cccc(F)c1 | -57.1% (inactive) | 154
15 | CC(=O)c1ccc(NC(=O)C(C)NCc2ccc(Cl)cc2)cc1 (stereo unspecified) | -189% (inactive) | 58.5
16 | Cc1c(Br)ccc(NC(=O)COc2ccccc2C(N)=O)c1C | -5.26% (inactive) | 50.7
17 | CCOC(=O)c1cc(C)sc1NC(=O)C1CCC1 | 87.5% (active) | 161
18 | Nc1cccc(CCc2nc3ccccc3[nH]2)c1 | 17.2% (inactive) | 146
19 | CCOc1ccc(CCNC(=O)CSc2cc(=O)n(C)c3ccc(Cl)cc23)cc1OCC | -11.8% (inactive) | 144
20 | CN(C)c1ccc(C=NCCc2ccc(S(N)(=O)=O)cc2)cc1 | 31.2% (inactive) | 121
21 | COc1ccc(C(=O)N2CCC(C(=O)Nc3ccc(C)cc3)CC2)cc1 | 33.3% (inactive) | 85.5
22 | Nc1ccc(-c2nnc(-c3ccc(-c4ccccc4)cc3)o2)cc1 | 46.7% (inactive) | 46.6
23 | O=C(NCC1CCCO1)C(C(=O)c1ccccc1)n1cc(Cl)ccc1=O (stereo unspecified) | -40% (inactive) | 104
24 | COc1ccccc1NC(=O)CC(NCCN(C)C)C(=O)O (stereo unspecified) | 72.4% (active) | 43
25 | Cc1cnc(NC(=O)C2CCCC2)s1 | 20.5% (inactive) | 280
26 | CCCN(CC(=O)Nc1ccc(OC)c(OC)c1)CC(=O)Nc1ccc(F)c(F)c1F | -25% (inactive) | 134
27 | CCN(/N=C/c1ccc(N(C)C)cc1)c1nc2ccccc2[nH]1 | 86.7% (active) | 159

Row | Compound | inhibition | normalized cell count [%]
28 | CCC(=O)c1ccc(OCC(O)Cn2nc(C)c(C(C)=O)c2C)cc1 (stereo unspecified) | 20% (inactive) | 57.4
29 | O=C(O)Cc1ccc(NCc2ccccc2Cl)cc1 | 0% (inactive) | 111
30 | Cc1cc(C#N)c(SCC(N)=O)nc1-c1ccc(F)cc1 | 14.3% (inactive) | 121
31 | Cc1nc([N+](=O)[O-])c(NCCCO)n1Cc1ccccc1 | 50% (inactive) | 125
32 | Cn1nnnc1SCC(=O)N1CCN(C(c2ccccc2)c2ccccc2)CC1 | -18.9% (inactive) | 68.2
33 | O=C(Nc1ccc(N2CCN(C(=O)C3CC3)CC2)cc1)c1cccs1 | 36.8% (inactive) | 132
34 | COc1ccc(N2CCN(C3CC(=O)N(c4ccc5c(c4)OCCO5)C3=O)CC2)cc1 (stereo unspecified) | 91.7% (active) | 78.3
35 | O=C(c1ccccc1)N1CCN(c2ccc([N+](=O)[O-])c(NCc3ccco3)c2)CC1 | -9.68% (inactive) | 122
36 | COCCCNC(=S)NNC(=O)C(O)(c1ccccc1)c1ccccc1 | -89.5% (inactive) | 100
37 | C#CCOCCOCCOCCNc1nc(N2CCN(C(=O)[C@H](C(C)C)n3cc(CCO)nn3)CC2)nc(N2CCN(C(=O)[C@H]([C@@H](C)CC)n3cc(CCCN=C(N)N)nn3)CC2)n1 | 70% (active) | 95.3
38 | Cc1cc([N+](=O)[O-])ccc1NC(=O)c1ccc(NC(=O)C(C)C)cc1 | 30% (inactive) | 120
39 | CCCCn1nc(C(=O)Nc2ccc(S(=O)(=O)Nc3ncccn3)cc2)c2ccccc2c1=O | 25% (inactive) | 158
40 | NC(=O)Cc1nc2scc(-c3ccc(Cl)cc3)c2c(=O)[nH]1 | 5.88% (inactive) | 114
41 | CCC1(CC)NC(=O)N(Cc2nc3ccccc3s2)C1=O | -16.7% (inactive) | 127
42 | CN(C)/C=C(/C(=O)c1ccccc1)S(=O)(=O)c1ccc(Cl)cc1 | -23.8% (inactive) | 70.5
43 | Cc1nnsc1C(=O)N/N=C/c1cccc(C(F)(F)F)c1 | -86.7% (inactive) | 39.6
44 | O=C(O)CSc1nnc(-c2ccc3c(c2)OCO3)n1-c1ccccc1 | 15% (inactive) | 96.8
45 | Cc1ccc(S(=O)(=O)NC(=O)COc2ccccc2C)cc1 | 81.2% (active) | 150
46 | CC(O)c1cccc(NC(=O)Cc2cccc3ccccc23)c1 (stereo unspecified) | -38.9% (inactive) | 41
47 | Cc1ccsc1CNn1cnnc1SCc1ccccc1F | 86.5% (active) | 28.9
48 | O=C(CSc1nnc(-c2cccs2)n1Cc1ccco1)c1ccc2c(c1)OCO2 | 17.6% (inactive) | 96.9
49 | CCOc1ccc(C(C)=O)cc1COC(=O)c1cnc(Cl)c(Cl)c1 | 83.3% (active) | 144
50 | CN(CC(=O)Nc1cccc2c1CCCC2)S(=O)(=O)c1ccc(Cl)cc1 | 38.5% (inactive) | 112
51 | O=[N+]([O-])c1ccc(N2CCN(S(=O)(=O)c3ccc4ccccc4c3)CC2)cc1NCc1ccco1 | -18.5% (inactive) | 121
52 | C/C(=C\C(=O)c1ccccc1)Nc1cccc(O)c1 | -33.3% (inactive) | 193
53 | Cc1nnsc1C(=O)Nc1cccc(Cl)c1C | 50% (inactive) | 71.6
